p53ts 32C tox – qHTS Screen for Compounds that Selectively Target Cancer Cells with p53 Mutations: Cytotoxicity of p53ts Cells at the Permissive Temperature. H1299-p53A138V at 32C, ATP luminescence viability, 24 h. Potency, µM (doses to about 46.1 µM), hits mostly cytotoxic. 0.93% of 130,000 active. AID 924, 2007; note: nearly all actives have a fitted effect of over 55% in size
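H1299-p53 A138V cells (temperature-sensitive p53) exposed 24 h to up to 46 uM compound at 32C, where p53 is wild-type in conformation. Viability read as ATP luminescence and normalised to DMSO and 100 uM tamoxifen. AC50 fitted with the Hill equation.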
p53ts 39C tox – qHTS Screen for Compounds that Selectively Target Cancer Cells with p53 Mutations: Cytotoxicity of p53ts Cells at the Nonpermissive Temperature; 1.5% of 130,000 active; AID 902, 2007; Potency, µM (top dose mostly 46.1 µM), actives largely listed as cytotoxic; H1299-p53A138V viability at 39C, ATP luminescence, 24 h; note: nearly all actives have a fitted effect of over 55% in size
Hsp90 Hop PPI – qHTS Assay for Disrupters of an Hsp90 Co-Chaperone Interaction | 0.44% of 71,000 active | AlphaScreen TPR2A-His6 binding biotin-Hsp90 C-terminal peptide | AID 595, 2007 | Potency, µM (series often up to 57 µM) | Hsp90 C-terminal peptide / TPR2A (Hop) interaction, human; active = well fitted curve in either direction with a large enough effect; inconclusive = small, poorly fitted or top-dose-only effect, or another doubt
FLuc inh – qHTS Assay for Inhibitors of Firefly Luciferase; Potency, µM (doses to about 57.1 µM), usual class: inhibitors; purified firefly luciferase, luminescence, 8 min; AID 411, 2009; 2.2% of 72,000 active; note: nearly all actives have a fitted effect of over 40% in size
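Luminescence read-out after 8 min at room temperature; enzyme reaction used luciferin plus 10 uM ATP (linear range) in imidazole buffer pH 7.2 with KCl, MgCl2, Tween 20 and BSA. Each sample was run as a titration.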
IMPase inh – qHTS Assay for Identifying the Cell-Membrane Permeable IMPase Inhibitors | CHO-M1 cells, IP1 accumulation, HTRF TR-FRET ratio | inhibition (IP1 accumulation), % at 46.1 µM | 120,000 tested, under 10 active | AID 901, 2007; active = well fitted curve in the direction sought with a large enough effect in the signal ratio, not every such curve was filed as active; inconclusive = small, poorly fitted or top-dose-only effect, or a change in a side signal; inactive = no such curve, though single readings can be large or run the other way; the % refers to the signal ratio;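 note: cells stimulated with carbachol in lithium chloride buffer; higher means more IMPase inhibition seen as more IP1 and lower FRET ratio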
Target sequence (P97697 whole entry, looked up): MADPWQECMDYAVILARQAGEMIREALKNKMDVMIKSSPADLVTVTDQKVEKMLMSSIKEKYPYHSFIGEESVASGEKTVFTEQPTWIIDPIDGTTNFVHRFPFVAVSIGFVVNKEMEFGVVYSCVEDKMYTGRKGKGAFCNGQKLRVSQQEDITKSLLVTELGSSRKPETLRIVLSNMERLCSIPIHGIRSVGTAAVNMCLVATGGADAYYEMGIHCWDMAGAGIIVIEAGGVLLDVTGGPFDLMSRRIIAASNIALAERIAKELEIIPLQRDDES
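The IP-One HTRF competitive assay in carbachol-stimulated CHO-M1 cells quantifies cellular IP1. Compounds spanned up to 46 uM final, and activity is expressed as AC50 from concentration-response fits of the ratio and donor data.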
IkB sig inh – IkB Signaling; ABC-DLBCL IkBa-CBG/CBR dual luciferase ratio, 4 h; response scale: scaled: untreated 0%, proteasome inhibitor 100%; Potency, µM (doses to about 57.1 µM); 0.04% of 110,000 active; AID 445, 2006; active = well fitted curve in the direction sought with a large enough effect in the signal ratio, not every such curve was filed as active; inconclusive = small, poorly fitted or top-dose-only effect, or a change in a side signal; the % refers to the signal ratio;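 note: the direction sought is a rising ratio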
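Luminescence ratio of IκBα-fused green versus native red beetle luciferase in OCI-Ly3 cells, 4 h post-doxycycline with compound; red signal alone, scaled from basal (0%) to zero light (-100%), flagged nonspecific or cytotoxic effects.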
Large screens that a line does not name were inactive. Shown is part of a subset that was picked to be rich in hits. Unless noted, calls come from the whole dose curve; as a rule, active = well fitted curve in the direction sought with a large enough effect; inconclusive = small, poorly fitted or top-dose-only effect, or another doubt; inactive = no such curve, though single readings can be large; an effect the other way counts as inactive or inconclusive.

CCOc1ccc(C(=O)Nc2ccc3oc(-c4cccc5ccccc45)nc3c2)cc1	p53ts 39C tox 10µM, IMPase inh inconclusive (no result: Hsp90 Hop PPI, FLuc inh)
O=c1oc(-c2cccs2)nc2sc3c(c12)CCCCC3	p53ts 32C tox 13µM, p53ts 39C tox 10µM, FLuc inh inconclusive, IkB sig inh inconclusive
O=C(NC1CC1)c1cccc(Nc2ccc(-c3ccc4c(c3)OCCO4)nn2)c1	p53ts 32C tox 20µM, p53ts 39C tox 10µM, FLuc inh 2µM, IkB sig inh inconclusive
CCc1ccc2oc(-c3ccc(NC(=O)c4cc(OC)c(OC)c(OC)c4)cc3)nc2c1	none (no result: Hsp90 Hop PPI, FLuc inh)
CC(CNC(=O)c1ccc2c(c1)nc1n2CCCCC1)c1ccccc1 (stereo not given)	p53ts 32C tox inconclusive, p53ts 39C tox 13µM, IkB sig inh inconclusive (no result: Hsp90 Hop PPI, FLuc inh, IMPase inh)
CC(=O)N1c2ccc(S(=O)(=O)NCC3CCC(C(=O)Nc4cccc(F)c4)CC3)cc2CC1C (stereo not given)	IkB sig inh inconclusive (no result: Hsp90 Hop PPI, FLuc inh, IMPase inh)
CCN(Cc1ccccc1)c1ncnc2c1cnn2-c1ccc(F)cc1	p53ts 39C tox inconclusive, IkB sig inh inconclusive (no result: Hsp90 Hop PPI, FLuc inh, IMPase inh)
CCOC(=O)C1=C(C)NC(=O)N[C@@H]1c1coc2cc(C)cc(C)c2c1=O	none (no result: IMPase inh)
CCN(Cc1ccccc1)C(=O)c1cc2ccc3cccnc3c2[nH]1	p53ts 32C tox inconclusive, p53ts 39C tox 31.6µM, IkB sig inh inconclusive (no result: Hsp90 Hop PPI, FLuc inh, IMPase inh)
C=C1CC[C@@H]2[C@](C)(CC[C@@H](O)[C@]2(C)CO)[C@@H]1C/C=C1/C(=O)OC[C@H]1O	Hsp90 Hop PPI inconclusive (no result: p53ts 32C tox, p53ts 39C tox, IMPase inh)
COc1ccc(CCCO[C@@H](Cn2ccnc2)c2ccc(OC)cc2)cc1	p53ts 32C tox inconclusive, p53ts 39C tox 32µM, IkB sig inh inconclusive
CCN(CC)S(=O)(=O)c1nnc(NC(=O)COc2ccc(Cl)cc2)s1	p53ts 32C tox inconclusive, p53ts 39C tox 16µM, IkB sig inh inconclusive (no result: Hsp90 Hop PPI, FLuc inh, IMPase inh)
Cc1ccc(NC(=O)CSc2nc3n[nH]c(C)c3c(=N)n2-c2cccc(C)c2)cc1	IkB sig inh inconclusive (no result: Hsp90 Hop PPI, FLuc inh, IMPase inh)
CCOc1ccc(C(=O)Nc2ccc3oc(-c4ccc(Br)cc4)nc3c2)cc1	none (no result: Hsp90 Hop PPI, FLuc inh)
COc1cccc(Cn2cnc3c2c(=O)n(C)c(=O)n3C)c1	none (no result: Hsp90 Hop PPI, FLuc inh)
CC1(C)Cc2c(sc3nc(-c4cccs4)n(N)c(=O)c23)CO1	p53ts 32C tox inconclusive, p53ts 39C tox inconclusive, FLuc inh 13µM, IkB sig inh inconclusive
CC(C)OCCCNc1ncnc2c1cnn2-c1ccccc1	FLuc inh 4µM (no result: p53ts 32C tox, p53ts 39C tox, Hsp90 Hop PPI, IkB sig inh)
Cc1ccc(-c2nnc(-c3ccc4ccccc4c3)o2)cc1	none (no result: IMPase inh)
Nc1nonc1-c1noc(COc2ccccc2Cl)n1	FLuc inh 12.6µM
Cn1c(=O)c2c(nc(NCc3ccccc3)n2Cc2ccc(Cl)c(Cl)c2)n(C)c1=O	IkB sig inh inconclusive (no result: Hsp90 Hop PPI, FLuc inh)
COc1ccc(-n2ncc3c(NC(C)(C)CO)ncnc32)cc1	p53ts 32C tox 13µM, p53ts 39C tox 10µM (no result: Hsp90 Hop PPI, FLuc inh, IMPase inh)
CC(=O)c1ccc(S(=O)(=O)Nc2ccc(-c3ccc(N4CCCCC4)nn3)cc2)cc1	p53ts 32C tox inconclusive, p53ts 39C tox 3.98µM, IkB sig inh inconclusive (no result: Hsp90 Hop PPI, FLuc inh, IMPase inh)
COc1ccc(C(=O)NCc2nc(-c3cccc(C)c3)no2)cc1OC	none (no result: Hsp90 Hop PPI, FLuc inh, IMPase inh)
COc1cc(C(=O)Nc2ccc3oc(-c4ccccc4)nc3c2)cc(OC)c1OC	p53ts 32C tox inconclusive, p53ts 39C tox 13µM, IkB sig inh inconclusive (no result: Hsp90 Hop PPI, FLuc inh)
CC(C)CC1NC(=O)C(CCCN)NC(=O)C(C(C)C)NC(=O)C2CCCN2C(=O)C(Cc2ccccc2)NC(=O)C(CC(C)C)NC(=O)C(CCCN)NC(=O)C(C(C)C)NC(=O)C2CCCN2C(=O)C(Cc2ccccc2)NC1=O (stereo not given)	p53ts 39C tox 5µM (no result: Hsp90 Hop PPI, FLuc inh, IMPase inh, IkB sig inh)
